OTUD3 inh – inhibitors of human OTUD3 deubiquitinase; Q5T2D3; purified OTUD3, Ub-rhodamine fluorescence, 2 h; inhibition, % at 25 µM; 47,000 tested, 0.7% active; AID 1645858
Target sequence (Q5T2D3 whole entry, looked up): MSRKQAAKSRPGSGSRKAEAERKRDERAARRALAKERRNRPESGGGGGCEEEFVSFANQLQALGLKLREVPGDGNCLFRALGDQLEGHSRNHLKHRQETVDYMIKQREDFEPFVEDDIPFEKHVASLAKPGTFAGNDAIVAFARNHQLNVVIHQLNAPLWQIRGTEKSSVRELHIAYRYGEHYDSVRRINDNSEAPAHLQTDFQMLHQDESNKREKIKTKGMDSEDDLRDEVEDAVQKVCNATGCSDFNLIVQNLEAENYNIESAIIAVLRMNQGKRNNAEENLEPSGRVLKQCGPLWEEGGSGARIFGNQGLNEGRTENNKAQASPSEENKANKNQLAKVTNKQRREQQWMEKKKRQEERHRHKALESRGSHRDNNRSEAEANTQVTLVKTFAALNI
USP28 block – inhibitors of human USP28 deubiquitinase; inhibition, % at 25 µM; 47,000 tested, 3% active; Q96RU2; purified USP28, Ub-rhodamine cleavage fluorescence, 30 min
USP30 inh – inhibitors of human USP30 deubiquitinase; Q70CQ3; purified USP30, Ub-rhodamine cleavage fluorescence; inhibition, % at 25 µM; 47,000 tested, 5.3% active
USP17 inh – human USP17-like deubiquitinase inhibition; A8MUK1; purified USP17, Ub-rhodamine cleavage fluorescence, 3 h; inhibition, % at 50 µM; 47,000 tested, 6.5% active
A number is an active result; n = inactive; x = no result shown. Shown are actives, neighbours in structure and some others; about 11% of the full set was active somewhere. Cut-off read from the data, not from the text of the source: active = inhibition above about 30%; inactive = the rest.

SMILES	OTUD3 inh	USP28 block	USP30 inh	USP17 inh
CN(C)CCCN(C(=O)c1cc2ccccc2oc1=O)c1nc2ccc(F)cc2s1	n	44.1	79.4	55.4
CC(C)c1ccc(N2CCN(Cc3ccc(F)cc3)C2=O)cc1	n	31	n	n
CC1(C)CC(=O)C2(Cc3cc([N+](=O)[O-])ccc3N3CCCC32)C(=O)C1 (centres undefined)	n	n	n	36.0
O=C(NC1CCCC1)C1CN(C(=O)Nc2cccc(F)c2)CC12CCOCC2 (centres undefined)	n	n	n	n
NS(=O)(=O)c1ccc2c(c1)CCN2CC(=O)NCc1ccc(Cl)cc1	n	n	n	n
COc1ccc(C2Nc3ccccc3C(=O)N2c2ccc3c(c2)OCO3)cc1O (centres undefined)	n	n	n	45
COc1ccc(-c2cc3nc([C@@H](C)NC(=O)c4ccc5c(c4)OCO5)nn3cn2)cc1	n	63.7	85.2	n
CCCc1nc2c(sc3nc4c(cc32)COC(C)(C)C4)c(=O)n1CC(=O)Nc1ccccc1C	n	n	n	62
O=c1c2ccccc2oc2nc(-c3cccs3)n(-c3ccccc3)c(=O)c12	n	n	32.8	57.5
CC(C)c1c(O)ccc2c1CCC1[C@@](C)(C=O)CCC[C@]21C (some centres undefined)	n	n	n	35.0
Cn1c(=O)[nH]c2cc(-c3noc(C4CC(=O)N(c5ccccc5)C4)n3)ccc21 (centres undefined)	n	n	n	32.1
Cc1oc(C(C)(C)C)cc1-c1nc(-c2ccc(C(F)(F)F)cc2)no1	n	n	n	n
Cc1cc(C)nc(NC(C)C(=O)NCC2(C)COC2)n1 (centres undefined)	n	n	n	n
O=C(CCCn1c(=O)c2ccccc2n(CC(=O)N2CCN(c3ccccc3)CC2)c1=O)NCc1ccco1	n	n	n	x
Cc1cc(C)n(-c2ccc(C(=O)NCc3ccc(F)cc3)cn2)n1	n	34	69	49
O=c1c2c(ccn1Cc1cc(F)ccc1F)ccn2Cc1cccnc1	n	68	n	n
Cc1cc(Oc2ccc(F)cc2F)nc2ccccc12	n	31	n	n
O=C(Nc1cccc(C(F)(F)F)c1)c1ccc2c(c1)SC1=NS(=O)(=O)CCN12	n	n	n	35
CC1CCCN(C(=O)Cn2nnc(COc3ccccc3)n2)C1 (centres undefined)	n	n	n	n
CC(=O)N1Cc2ccccc2CC2(CCN(Cc3ccccc3)C2)C1 (centres undefined)	n	x	x	n
COc1ccc2cc(CCNC(=O)C3(c4ccc(Cl)cc4)CCCC3)c(=O)[nH]c2c1	n	n	n	43.4
Cc1nc(-c2noc3ccc(C(=O)N4CCCC4)cc23)co1	n	n	30.5	n
COc1cccc(NC(=O)c2cc(-c3cccs3)on2)c1	n	32.4	34.5	38.7
Cc1ccc2c(c1)C(=O)c1c(O)cccc1C2=O	n	n	n	n
Oc1ccccc1N1CCN(CC(O)c2ccccc2)CC1 (centres undefined)	n	n	n	n
SMILES	OTUD3 inh	USP28 block	USP30 inh	USP17 inh
Cn1ncc2c(NCc3ccccc3)nc(N3CCOCC3)nc21	n	n	n	n
COc1ccccc1CNC(=O)Nc1cccc2ccccc12	n	n	30.1	52.8
O=C(NCc1ccc(F)cc1)c1ccc(N2CCCC2)nn1	n	n	n	33
Cc1cccc(NC(=O)N2CCN(c3cnn4c(C)nnc4c3)CC2)c1	n	n	n	n
CC(C)(C)c1ccc(CN2CCN(c3ccc4c(c3)CCC4)C2=O)cc1	n	n	n	n
COc1cc(N)c(Cl)cc1C(=O)OCC(=O)N1CCCC1	n	n	n	n
O=C(c1c(F)cccc1F)N1CCN(C(=O)c2cnn3ccccc23)CC1	n	n	31	n
Cc1ccc(S(=O)(=O)Nc2ccccc2C(=O)Nc2nc3ccc(Br)cc3s2)cc1	84	77	75	97
Cc1ccc(Cn2cc(S(=O)(=O)N3CCCCC3)ccc2=O)cc1	n	n	n	n
CCn1c(Cn2cccn2)nc2cc(NC(=O)CC(C)C)ccc21	n	n	n	n
Cc1nn(-c2ccccc2)c2c1c(C)c(CCC(=O)NCc1ccc(F)cc1)c(=O)n2C	n	n	n	37
COc1ccc(-n2c(SCC(=O)c3c[nH]c4ccccc34)nnc2-c2ccccc2)cc1OC	n	n	n	n
Cc1cccc(CNC(=O)CCc2nc3c(C)cccc3c(=O)n2C)c1	n	n	n	n
COc1ccccc1OCCNC(=O)c1nc(-n2cnnc2)ccc1Br	n	n	n	n
CN1CCC(NC(=O)CN2CCN(Cc3ccc(F)cc3)C2=O)CC1	n	x	x	n
COc1ccccc1NC(=O)COc1cc(C)nc(-c2ccc(C)cc2)n1	n	n	62	56
Cc1cc(C)cc(N2C(N)=NC(N)=NC2c2ccccc2F)c1 (centres undefined)	n	n	36.9	n
Cc1cc(=O)n2[nH]c(CNc3cccc(C(F)(F)F)c3)nc2n1	n	n	31	n
CCc1c(C)c(C#N)c2nc3ccccc3n2c1N1CCN(C2CCCC2)CC1	n	n	n	61.9
O=C(COc1ccccc1F)Nc1ccc2c(c1)CN(C(=O)c1ccco1)CC2	n	40.6	n	n
O=C(NCc1ccccc1)c1nc2n(n1)-c1ccccc1S(=O)(=O)N2	n	n	33.7	n
CCOC(=O)c1ccc(NC(=O)c2cnc(N3CCOCC3)nc2)cc1	30	n	n	n
CCN1C(=O)Cc2cc(NS(=O)(=O)c3ccc(OC)cc3)ccc21	n	n	n	n
CCc1ccc2oc(C(=O)NCC(c3ccco3)N3CCCC3)cc(=O)c2c1 (centres undefined)	n	n	n	n
COCCCNC(=O)Cn1c(=O)n(Cc2ccc(C(=O)NCc3ccccc3OC)cc2)c(=O)c2ccccc21	n	n	52.9	n
SMILES	OTUD3 inh	USP28 block	USP30 inh	USP17 inh
Cc1ccc(NC(=O)Nc2nnc(CC(=O)NCc3ccccc3)s2)cc1F	n	n	n	n
COc1ccc(-c2cc3nc([C@H](C)NC(=O)Cc4cc(F)ccc4F)nn3cn2)cc1	n	n	36.6	40.3
COc1ccccc1Nc1cc(C)c2ccccc2n1	n	n	n	n
O=C(Cn1c(=O)n(Cc2ccccc2)c(=O)c2ncccc21)N1CCCc2ccccc21	n	n	n	n
Cc1ccccc1C1CC(=O)c2c(C)nc(N3CCN(CCO)CC3)nc2C1 (centres undefined)	n	n	n	n
O=c1ccn(-c2ccccc2)nc1-c1nc(-c2ccc(Br)cc2)no1	n	n	n	37
Cc1ccc(NCc2cc3c(C(C)(C)C)nn(-c4ccc(Cl)cc4)c3[nH]c2=O)cc1C	n	n	n	43
CCOc1ccc(NC(=O)CS(=O)(=O)c2[nH]c(-c3cccc(OC)c3)nc2-c2ccccc2)cc1	n	n	n	n
COc1ccc(-c2cc(C(=O)Nc3ccccc3F)on2)cc1	n	n	n	42.1
c1cn(Cc2noc(-c3ccc4c(c3)OCO4)n2)cn1	n	n	n	n
COc1cccc(Cc2nc(-c3cn(-c4ccccc4)nn3)no2)c1	n	n	n	n
